A short description of experiment [1]: antimalarial activity against Dd2 strain (AID 2302;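 active = growth inhibition above 50% at the single 2 µM test dose, taken to imply half-maximal potency below 2 µM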;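 note: 0% = DMSO untreated growth and 100% = chloroquine plus artemisinin killed control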). The conditions noted are these: P. falciparum Dd2 in RBCs, LDH growth readout, 72 h; at 2 µM; active compounds read high.
Experiment [2] is described as follows: human hepatoma cell viability loss – ATP luminescence, cytotoxicity control for P. falciparum antimalarial project, primary screen (AID 2303;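 active = inhibition above 50%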;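 note: 0% = DMSO wells and 100% = digitonin-killed cells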). The conditions noted are these: HepG2 viability, 24-48 h, at 10 µM, active compounds read high.
In experiment [3] the target is L-lactate dehydrogenase (Plasmodium falciparum (isolate CDC / Honduras)) (UniProt Q27743). Nature of the experiment: PfLDH activity inhibition – cell lysate, 3D7 strain, counter-screen for P. falciparum growth inhibition project (AID 2304).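 Note: 0% = vehicle and 100% = reference inhibitor.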 The conditions noted are these: P. falciparum 3D7 crude extract, LDH APAD/NBT absorbance; at 2 µM; active compounds read high. (A counterscreen serves to expose hits that act by an unwanted route or on another target.)

Experiment [4] in a line: inhibition of 3D7 malaria parasite growth – strain 3D7 (AID 2306).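 Note: 0% = DMSO wells and 100% = chloroquine plus artemisinin control wells.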 As to conditions: P. falciparum 3D7 erythrocytic growth, LDH absorbance, 72 h; at 2 µM; active compounds read high.
Experiment [5] addresses Calcium-dependent protein kinase 1 (Plasmodium falciparum (isolate 3D7)) (UniProt P62344). Nature of the experiment: PfCDPK1 kinase inhibitors, biochemical, TCAMS library (AID 1159585; cut-off not given, nearly all actives have IC50 up to about 0.98 µM;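 note: inhibitors leave more ATP so luminescence rises with inhibition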). As to conditions: recombinant PfCDPK1, Kinase-Glo ATP depletion luminescence. On the technique in general: Kinase-Glo measures the ATP left after a reaction by luminescence.
Experiment [6] addresses Plasmodium falciparum protein kinase 6 (PK6, PF3D7_1337100) (UniProt Q8IDW1). The experiment can be described thus: PfPK6 kinase inhibitors, biochemical, TCAMS library (AID 1159586). As to conditions: recombinant PfPK6, Kinase-Glo ATP depletion luminescence.
Experiment [7] deals with Protein kinase 7 (PK7), Plasmodium falciparum 3D7 (PF3D7_0213400) (UniProt Q7YTF7). The experiment can be described thus: inhibition of Plasmodium PK7 catalytic activity – biochemical, TCAMS antimalarial set, Kinase-Glo luminescence (AID 1159587). As to conditions: recombinant PfPK7, Kinase-Glo ATP depletion luminescence.
Experiment [8] concerns the target Calcium-dependent protein kinase 4 (Plasmodium falciparum (isolate 3D7)) (UniProt Q8IBS5). The experiment can be described thus: PfCDPK4 kinase inhibitors, biochemical, TCAMS library (AID 1159588; cut-off not given, nearly all actives have IC50 up to about 0.91 µM). The conditions noted are these: recombinant PfCDPK4, Kinase-Glo ATP depletion luminescence.

A number with no mark means an inactive call. For part of these data: Entries with a potency or affinity are not part of this list. The source made the active and inactive calls. Unless noted, the rule behind the calls is not given here.

Sequence of Plasmodium falciparum protein kinase 6 (PK6, PF3D7_1337100) (Q8IDW1 1-305): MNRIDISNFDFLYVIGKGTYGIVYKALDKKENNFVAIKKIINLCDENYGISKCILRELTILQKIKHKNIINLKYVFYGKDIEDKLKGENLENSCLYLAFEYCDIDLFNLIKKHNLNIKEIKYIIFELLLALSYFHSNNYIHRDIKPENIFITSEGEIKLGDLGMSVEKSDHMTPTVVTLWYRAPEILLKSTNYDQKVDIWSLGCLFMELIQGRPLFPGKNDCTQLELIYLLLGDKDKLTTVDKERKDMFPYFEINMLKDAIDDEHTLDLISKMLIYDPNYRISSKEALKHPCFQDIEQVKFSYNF
Sequence of Protein kinase 7 (PK7), Plasmodium falciparum 3D7 (PF3D7_0213400) (Q7YTF7 1-343): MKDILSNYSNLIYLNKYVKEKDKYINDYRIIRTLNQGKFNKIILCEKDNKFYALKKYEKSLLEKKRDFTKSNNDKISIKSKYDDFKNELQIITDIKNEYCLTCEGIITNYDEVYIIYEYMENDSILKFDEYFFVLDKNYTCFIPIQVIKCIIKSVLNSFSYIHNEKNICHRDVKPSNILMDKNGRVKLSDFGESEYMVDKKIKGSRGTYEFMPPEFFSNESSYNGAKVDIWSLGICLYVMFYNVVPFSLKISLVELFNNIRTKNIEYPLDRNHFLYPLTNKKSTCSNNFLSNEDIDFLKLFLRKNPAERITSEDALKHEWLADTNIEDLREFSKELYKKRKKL
Sequence of Calcium-dependent protein kinase 4 (Plasmodium falciparum (isolate 3D7)) (Q8IBS5 whole entry, looked up): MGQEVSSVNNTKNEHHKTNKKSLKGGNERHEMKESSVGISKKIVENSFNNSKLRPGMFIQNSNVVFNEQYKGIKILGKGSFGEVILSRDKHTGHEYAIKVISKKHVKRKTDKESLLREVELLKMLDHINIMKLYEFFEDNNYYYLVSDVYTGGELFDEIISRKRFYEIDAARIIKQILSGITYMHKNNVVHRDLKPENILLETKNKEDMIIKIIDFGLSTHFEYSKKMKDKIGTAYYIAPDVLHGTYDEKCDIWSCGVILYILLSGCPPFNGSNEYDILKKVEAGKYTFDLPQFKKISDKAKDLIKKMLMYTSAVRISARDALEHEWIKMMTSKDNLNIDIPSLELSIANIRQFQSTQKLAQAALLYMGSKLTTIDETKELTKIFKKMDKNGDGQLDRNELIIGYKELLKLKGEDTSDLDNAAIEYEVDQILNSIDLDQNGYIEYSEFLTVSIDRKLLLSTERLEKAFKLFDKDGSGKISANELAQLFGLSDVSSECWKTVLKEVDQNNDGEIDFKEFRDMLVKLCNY
Sequence of Calcium-dependent protein kinase 1 (Plasmodium falciparum (isolate 3D7)) (P62344 whole entry, looked up): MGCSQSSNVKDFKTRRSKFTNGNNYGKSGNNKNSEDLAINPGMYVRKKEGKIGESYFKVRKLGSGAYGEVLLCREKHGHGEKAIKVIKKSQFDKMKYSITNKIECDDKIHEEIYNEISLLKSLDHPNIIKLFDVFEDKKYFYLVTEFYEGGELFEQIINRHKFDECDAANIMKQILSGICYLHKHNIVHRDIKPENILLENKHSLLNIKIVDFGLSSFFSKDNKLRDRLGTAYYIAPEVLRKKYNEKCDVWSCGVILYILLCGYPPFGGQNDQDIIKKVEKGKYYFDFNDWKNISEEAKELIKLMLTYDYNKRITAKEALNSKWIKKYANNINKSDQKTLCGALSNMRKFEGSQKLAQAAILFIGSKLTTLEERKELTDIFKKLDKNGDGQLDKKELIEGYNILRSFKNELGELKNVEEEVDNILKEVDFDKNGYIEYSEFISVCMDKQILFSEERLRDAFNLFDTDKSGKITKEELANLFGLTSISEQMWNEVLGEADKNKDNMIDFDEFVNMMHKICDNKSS
Sequence of L-lactate dehydrogenase (Plasmodium falciparum (isolate CDC / Honduras)) (Q27743 whole entry, looked up): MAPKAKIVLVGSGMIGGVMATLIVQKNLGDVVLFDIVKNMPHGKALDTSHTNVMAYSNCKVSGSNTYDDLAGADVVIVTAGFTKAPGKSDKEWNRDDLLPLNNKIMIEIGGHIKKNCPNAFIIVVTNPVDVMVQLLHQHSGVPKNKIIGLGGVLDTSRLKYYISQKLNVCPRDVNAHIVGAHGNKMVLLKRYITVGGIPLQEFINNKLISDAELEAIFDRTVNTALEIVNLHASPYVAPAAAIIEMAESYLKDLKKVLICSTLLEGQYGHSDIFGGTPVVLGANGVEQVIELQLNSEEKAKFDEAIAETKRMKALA

As a reminder, the inhibition is the relative decrease from the control value, in per cent. Regarding `CCOC(=O)C(C)(C)Oc1ccc(CN(Cc2ccc(CC(C)C)cc2)C(=O)Nc2ccc(F)cc2F)c(OC)c1`, the growth inhibition in experiment [1] is 96% (active); in experiment [4] it was 97% (active). Besides, the inhibition was 5% in experiment [2] and -8% in experiment [3]. Besides, the outcome in experiment [5], in experiment [6], in experiment [7] and in experiment [8] was inactive.
`Cc1ccn2c(N(Cc3ccccc3)C(=O)c3ccc(Cl)c(Cl)c3)c(-c3ccccc3)nc2c1`: the growth inhibition is -5% in experiment [1] and 95% (active) in experiment [4]. Moreover, the inhibition in experiment [2] was -20%; in experiment [3] it was -7%. Also, the outcome in experiment [5], in experiment [6], in experiment [7] and in experiment [8] was inactive.
For the molecule `FC(F)(F)c1ccc2nc(-c3ccc(-c4cccc(CNCc5ccccc5)c4)s3)[nH]c2c1`, the growth inhibition in experiment [1] was 83% (active); in experiment [4], 102% (active). The inhibition in experiment [2] was 15%; in experiment [3] it was -5%. The result in experiment [5], in experiment [6], in experiment [7] and in experiment [8] was inactive.
Take `Cc1ccc(Nc2nc(C)cc(NCc3ccc(-n4ccnc4)cc3)n2)cc1`: the values for the growth inhibition in experiment [1] and in experiment [4] were 100% (active) and 101% (active), respectively. Further, the inhibition in experiment [2] was 33%; in experiment [3], 1%. For the same molecule, the outcome in experiment [5], in experiment [6], in experiment [7] and in experiment [8] was inactive.
Regarding `O=C(/C=C/c1ccc(C(F)(F)F)cc1)NCCCCCN1CCCN(C(=O)Nc2cccc(Cl)c2)CC1`, the growth inhibition in experiment [1] was 3%; in experiment [4], 92% (active). Further, the inhibition was 16% in experiment [2] and 3% in experiment [3]. Also, the outcome in experiment [5], in experiment [6], in experiment [7] and in experiment [8] was inactive.
In the case of `COc1ccc2nccc([C@@H](O)CN3CCC(NCc4cc5ccccc5o4)CC3)c2c1`, the growth inhibition in experiment [1] was 72% (active); in experiment [4] it was 96% (active). The results for the inhibition in experiment [2] and in experiment [3] were 17% and 4%, respectively. In addition, the result in experiment [5], in experiment [6], in experiment [7] and in experiment [8] was inactive.
On to `CN1CCN(c2nsc3ccc(-c4ccc(NC(=O)Nc5ccccc5)cc4)cc23)CC1`, for which the values for the growth inhibition in experiment [1] and in experiment [4] were 98% (active) and 102% (active), respectively. The inhibition is 38% in experiment [2] and -1% in experiment [3]. In addition, the outcome in experiment [5], in experiment [6], in experiment [7] and in experiment [8] was inactive.
In the case of `Cc1cc(NCCCCCCNc2cc(C)nc3c(C)cccc23)c2cccc(C)c2n1`, the growth inhibition in experiment [1] is 9%; in experiment [4], 100% (active). For the same molecule, the inhibition in experiment [2] was 23%; in experiment [3], -2%. Further, the result in experiment [5], in experiment [6], in experiment [7] and in experiment [8] was inactive.
Regarding `CC(C)(C(=O)NCCC1CCN(CCCCCNC(=O)/C=C/c2ccc(Cl)c(Cl)c2)CC1)c1ccc(Cl)cc1`, the growth inhibition in experiment [1] was 33%; in experiment [4] it was 89% (active). Further, the results for the inhibition in experiment [2] and in experiment [3] were 92% (active) and -2%, respectively. Also, the outcome in experiment [5], in experiment [6], in experiment [7] and in experiment [8] was inactive.
Regarding `COc1cc2nc(NCC3CCN(c4nc(N)c5cc(OC)c(OC)cc5n4)CC3)nc(N)c2cc1OC`, the growth inhibition in experiment [1] is 73% (active); in experiment [4] it was 92% (active). Besides, the inhibition is 12% in experiment [2] and -2% in experiment [3]. Besides, the outcome in experiment [5], in experiment [6], in experiment [7] and in experiment [8] was inactive.
As for `COc1cccc2cc(C(=O)N[C@@H](CC(C)C)C(=O)N[C@H](/C=N/NC(=O)OC(C)(C)C)CC(C)C)oc12`, the growth inhibition in experiment [1] is 57% (active); in experiment [4], 88% (active). In addition, the inhibition was 8% in experiment [2] and -2% in experiment [3]. The outcome in experiment [5], in experiment [6], in experiment [7] and in experiment [8] was inactive.
Regarding `CCCCCCCCOc1ccc(N2C(N)=NC(N)=NC2(C)C)cc1`, the growth inhibition is -6% in experiment [1] and 100% (active) in experiment [4]. Moreover, the inhibition in experiment [2] was 31%; in experiment [3] it was -4%. The outcome in experiment [5], in experiment [6], in experiment [7] and in experiment [8] was inactive.
Take `CN(Cc1cc(C(F)(F)F)cc(C(F)(F)F)c1)C(=O)[C@H]1CNC[C@@H]1c1ccc(F)cc1`: the growth inhibition in experiment [1] is 4%; in experiment [4], 92% (active). Also, the inhibition is 1% in experiment [2] and -5% in experiment [3]. Moreover, the result in experiment [5], in experiment [6], in experiment [7] and in experiment [8] was inactive.
With `O=C(NCC1CC1)C1CCN(C(c2ccccc2)c2nc3ccccc3s2)CC1` (stereo not drawn), the results for the growth inhibition in experiment [1] and in experiment [4] were 49% and 92% (active), respectively. Further, the inhibition was -3% in experiment [2] and 8% in experiment [3]. Also, the result in experiment [5], in experiment [6], in experiment [7] and in experiment [8] was inactive.
Take `CC(C)OCCCNC(=O)c1nc(-c2cccc(C(F)(F)F)c2)sc1C(C)C`: the growth inhibition was 34% in experiment [1] and 94% (active) in experiment [4]. Further, the inhibition in experiment [2] was -7%; in experiment [3] it was -8%. Further, the result in experiment [5], in experiment [6], in experiment [7] and in experiment [8] was inactive.
Regarding `O=C(/C=C/c1ccc(Cl)c(Cl)c1)NCCCCCCN1CCCN(C(=O)Nc2ccc(F)c(Cl)c2)CC1`, the values for the growth inhibition in experiment [1] and in experiment [4] were 1% and 98% (active), respectively. For the same molecule, the inhibition in experiment [2] was 30%; in experiment [3] it was 0%. The outcome in experiment [5], in experiment [6], in experiment [7] and in experiment [8] was inactive.
Take `CCc1cc(Br)c2c(c1)C(NCCCNc1cc(=O)c3ccccc3[nH]1)CCN2` (stereo not drawn): the growth inhibition in experiment [1] is 20%; in experiment [4], 94% (active). Further, the inhibition in experiment [2] was 13%; in experiment [3], -1%. For the same molecule, the result in experiment [5], in experiment [6], in experiment [7] and in experiment [8] was inactive.
For the molecule `Nc1nccc2ccc(OC3CCCCC3)cc12`, the growth inhibition in experiment [1] is 41%; in experiment [4] it was 98% (active). For the same molecule, the inhibition in experiment [2] is 24%; in experiment [3], -4%. Also, the outcome in experiment [5], in experiment [6], in experiment [7] and in experiment [8] was inactive.
For `Brc1ccc(Nc2nc(NCc3ccccc3)c3ccccc3n2)cc1`, the growth inhibition in experiment [1] was 99% (active); in experiment [4], 101% (active). Besides, the inhibition in experiment [2] was 24%; in experiment [3], -4%. In addition, the outcome in experiment [5], in experiment [6], in experiment [7] and in experiment [8] was inactive.
Consider `Fc1ccc2nc(-c3ccc(-c4ccc(CNCCN5CCNCC5)cc4)s3)[nH]c2c1`, for which the growth inhibition was 2% in experiment [1] and 96% (active) in experiment [4]. Moreover, the inhibition in experiment [2] is 24%; in experiment [3], -1%. For the same molecule, the outcome in experiment [5], in experiment [6], in experiment [7] and in experiment [8] was inactive.
For `CCCN(c1ccc(C(F)(F)F)cc1[N+](=O)[O-])S(=O)(=O)C(c1ccccc1)c1ccc(C(F)(F)F)cc1[N+](=O)[O-]` (stereo not drawn), the growth inhibition in experiment [1] is 49%; in experiment [4], 94% (active). Further, the inhibition in experiment [2] was -11%; in experiment [3], 1%. The outcome in experiment [5], in experiment [6], in experiment [7] and in experiment [8] was inactive.

Source of the values: PubChem BioAssay.
